The record followed here is PubChem BioAssay (NCATS).

SMILES strings stand for the structures. Results filed as inconclusive are left out. Calls of active or inactive are those of the source. Calls come from the whole dose curve; as a rule, active = well fitted curve in the direction sought with a large enough effect; inconclusive = small, poorly fitted or top-dose-only effect, or another doubt; inactive = no such curve, though single readings can be large; an effect the other way counts as inactive or inconclusive.

Assay [1] is described as follows: Cell Viability - LYMP2-004 (AID 966). Note: nearly all actives have a fitted effect of over 65% in size. The procedure, abridged:
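Viable-cell number estimated from ATP luminescence (CellTiter-Glo) in 2500 human lymphoblastoid cells/well after 24 hr at 37 C with compound. AC50 fitted to the standard Hill equation.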

Assay [2] in a line: Cell Viability - LYMP2-005 (AID 967). Note: series mostly up to about 92 µM. The procedure, abridged:
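LYMP2-005 human lymphoblastoid cells (2500/well) were treated with compounds for 24 h at 37 C. Intracellular ATP was then measured by CellTiter-Glo luminescence after 30 min at room temperature. AC50 values came from Hill-equation fits of qHTS concentration-response data.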

Assay [3] in a line: Cell Viability - LYMP2-013 (AID 970). Note: nearly all actives have a fitted effect of over 55% in size. Note: potency is the fitted concentration of half-maximal effect. A digest of the protocol: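 In complete culture medium, human lymphoblastoid cells were dosed for 24 hr at 37 C, with tetraoctylammonium bromide (6.4pM to 92 uM) as positive control. Viability reflects luciferase-based ATP signal; AC50 derived from concentration-response curves.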
Assay [4] is described as follows: Cell Viability - LYMP2-021 (AID 974).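 Note: compound exposure lasts 24 hours at 37 °C; nearly all actives have a fitted effect of over 55% in size.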 Note: potency is the fitted concentration of half-maximal effect. A digest of the protocol:
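In qHTS format, compounds are tested against 2500 lymphoblastoid cells per well for 24 h; viable cell number is inferred from ATP-driven luciferase light, and Hill-equation fitting yields AC50 values.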

Assay [5] in a line: Cell Viability - LYMP2-007 (AID 979).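 Note: cells exposed to compound for 24 h before reading; nearly all actives have a fitted effect of over 60% in size.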 Note: potency is the fitted concentration of half-maximal effect. A digest of the protocol: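 Measured via luciferase-based ATP quantitation: lymphoblastoid cells, 24 hr compound exposure at 37 C, AC50 from Hill fits.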
Assay [6] is described as follows: Cell Viability - LYMP2-020 (AID 986). Note: nearly all actives have a fitted effect of over 55% in size. Note: potency is the fitted concentration of half-maximal effect. The procedure, abridged: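 Cells at 2500 per well receive a 24 hr compound exposure at 37 C. Viability is measured as ATP-dependent luciferase luminescence, with AC50 modeled from qHTS concentration-response curves.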
Assay [7] is described as follows: Cell Viability - LYMP2-003 (AID 965).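 Note: cells exposed to compounds for 24 h before reading; nearly all actives have a fitted effect of over 50% in size.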 A digest of the protocol: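 CellTiter-Glo luminescence quantified ATP loss after 24 h compound treatment of LYMP2-003 lymphoblastoid cells at 37 C. Titration series were fitted with the standard Hill equation to give AC50.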
Assay [8] can be described thus: Cell Viability - LYMP2-009 (AID 968). Note: nearly all actives have a fitted effect of over 55% in size. Note: potency is the fitted concentration of half-maximal effect.
Assay [9] can be described thus: Cell Viability - LYMP2-015 (AID 971). Note: nearly all actives have a fitted effect of over 55% in size. A digest of the protocol: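 AC50 values reflect Hill-model fits of ATP-based luminescence (CellTiter-Glo) from a human lymphoblastoid line, 2500 cells/well, treated 24 hr at 37 C.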
A short description of assay [10]: Cell Viability - LYMP2-017 (AID 972). Note: nearly all actives have a fitted effect of over 55% in size. Note: potency is the fitted concentration of half-maximal effect. The procedure, abridged: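 In this qHTS format, lymphoblastoid cells in complete medium receive test compound for a day at 37 C before ATP content is quantified by luciferase luminescence. Reported AC50 figures come from standard Hill-equation curve fitting.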
A short description of assay [11]: Cell Viability - LYMP2-019 (AID 973). Note: nearly all actives have a fitted effect of over 55% in size. The procedure, abridged: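 AC50 values come from Hill-equation modelling of qHTS concentration-response curves, where viability is measured as luciferase-based ATP luminescence in the lymphoblastoid line after 24 hr compound exposure in complete culture medium.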
The nature of assay [12]: Cell Viability - LYMP2-023 (AID 975). Note: nearly all actives have a fitted effect of over 55% in size. Note: potency is the fitted concentration of half-maximal effect. A digest of the protocol: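 In this qHTS, ATP-based luciferase luminescence (CellTiter-Glo) is quantified in human lymphoblastoid cells after 24 hr compound treatment at 37 C; tetraoctylammonium bromide serves as positive control. Concentration-response curves are Hill-fitted to give AC50.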
Assay [13] in a line: Cell Viability - LYMP2-025 (AID 976). Note: series mostly up to about 92 µM. The procedure, abridged:
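Luminescent ATP readout after 24 hr treatment of a human lymphoblastoid line (LYMP2-025, 2500 cells/well, 37 C). Reagent developed 30 min at room temperature; AC50 fitted with the Hill equation.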

The nature of assay [14]: Cell Viability - LYMP2-002 (AID 977).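 Note: series mostly up to about 92 µM; compound exposure lasted 24 h at 37 °C.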 The procedure, abridged:
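Human lymphoblastoid cells, 2500/well, complete medium; 5 h 37 C settle; compound 24 h 37 C; CellTiter-Glo, 30 min RT; luminescence. Decrease in ATP = cytotoxicity; AC50 via Hill equation.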

Assay [15] in a line: Cell Viability - LYMP2-006 (AID 978). Note: series mostly up to about 92 µM; nearly all actives have a fitted effect of over 60% in size. A digest of the protocol: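 Potency values are Hill-fit AC50s for decreases in intracellular ATP (CellTiter-Glo luminescence). LYMP2-006 lymphoblastoid cells, 2500 per well, were exposed to compound in complete culture medium for 24 hr at 37 C.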
Assay [16] in a line: Cell Viability - LYMP2-008 (AID 980). Note: nearly all actives have a fitted effect of over 60% in size. Note: potency is the fitted concentration of half-maximal effect. The procedure, abridged:
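Measured: ATP-dependent luminescence, proportional to viable cell number, in human lymphoblastoid cells treated 24 hr with compound in complete culture medium. Values are AC50s from Hill-equation modelling of qHTS titrations.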

The nature of assay [17]: Cell Viability - LYMP2-010 (AID 981). Note: nearly all actives have a fitted effect of over 55% in size. Note: potency is the fitted concentration of half-maximal effect. The procedure, abridged: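 This 24 hr viability screen uses LYMP2-010 lymphoblastoid cells, quantifies ATP via luciferase luminescence, and derives AC50 from Hill fits of qHTS concentration-response data.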
Assay [18] is described as follows: Cell Viability - LYMP2-012 (AID 982).
Assay [19] in a line: Cell Viability - LYMP2-014 (AID 983). Note: series mostly up to about 92 µM; nearly all actives have a fitted effect of over 50% in size. A digest of the protocol: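 Quantitative HTS in lymphoblastoid cells: 24 hr compound exposure, then CellTiter-Glo ATP luminescence. Positive control was tetraoctylammonium bromide, 6.4pM to 92 uM.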
Assay [20] is described as follows: Cell Viability - LYMP2-018 (AID 985). Note: nearly all actives have a fitted effect of over 50% in size. Note: potency is the fitted concentration of half-maximal effect. A digest of the protocol:
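In this qHTS viability assay, cells are treated for 24 hr and cellular ATP is quantified by luciferase-based luminescence, with tetraoctylammonium bromide as positive control.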

Regarding `NC(=O)N/N=C/c1ccc([N+](=O)[O-])o1`, the result in assay [1] and in assay [2] was inactive. Further, the Potency entry in assay [3], in assay [4], in assay [5] and in assay [6] was “inactive” throughout.

As for `CCCCOC(=O)c1ccc(O)cc1`, the outcome in assay [7], in assay [1], in assay [2], in assay [9], in [11] and in [13] was inactive. In addition, the result in assay [14], in [15], in assay [18] and in assay [19] was inactive. Also, the Potency entry in assay [8], in assay [3], in assay [10], in [4], in [12] and in assay [5] was “inactive” each time. Further, the Potency result in assay [16], in [17], in assay [20] and in assay [6] was “inactive” in each case.

Consider `Cc1cc(CC(=O)O)n(C)c1C(=O)c1ccc(Cl)cc1`, for which the molecule was called inactive in [7], in assay [1], in [2], in [9], in assay [11] and in assay [13]. Also, the result in [14], in assay [15], in assay [18] and in assay [19] was inactive. Besides, the Potency entry in [8], in assay [3], in assay [10], in assay [4], in assay [12] and in [5] was “inactive” each time. Also, the Potency result in assay [16], in assay [17], in assay [20] and in [6] was “inactive” each time.

Turning to `Cc1c(O)cccc1C(=O)N[C@@H](CSc1ccccc1)[C@H](O)CN1C[C@H]2CCCC[C@H]2C[C@H]1C(=O)NC(C)(C)C`, the Potency in [8], in [3], in [10], in assay [4], in assay [12] and in assay [5] was 50.1 µM (active) in each case. For the same molecule, the Potency was 39.8 µM (active) in assay [16], 50.1 µM (active) in [17], 50.1 µM (active) in assay [20] and 50.1 µM (active) in assay [6].

For the molecule `CN(C)CCC=C1c2ccccc2CCc2ccccc21`, the result in [7] and in assay [13] was inactive.

Regarding `NCCNCCNCCN`, the molecule was called inactive in [7], in assay [1], in assay [2], in [9], in assay [11] and in assay [13]. Also, the molecule was called inactive in assay [14], in [18] and in assay [19]. Further, the Potency result in assay [8], in assay [3], in assay [10], in [4], in assay [12] and in [5] was “inactive” each time. Further, the Potency result in assay [16], in assay [17], in assay [20] and in assay [6] was “inactive” in each case.

In the case of `CC12CCC(CC1)C(C)(C)O2`, the molecule was called inactive in assay [7], in assay [2], in assay [9], in assay [11], in [14] and in assay [15]. Further, the call in [18] and in assay [19] was inactive. Besides, the Potency result in assay [8], in assay [3], in assay [10], in [4], in assay [12] and in assay [5] was “inactive” throughout. Moreover, the Potency result in assay [16], in assay [17], in [20] and in [6] was “inactive” in each case.

For `NCCNCCNCCNCCN`, the molecule was classed as inactive in assay [7], in assay [1], in assay [2], in assay [9], in assay [11] and in assay [13]. Besides, the molecule was classed as inactive in assay [14], in assay [15], in assay [18] and in [19]. For the same molecule, the Potency result in [8], in assay [3], in assay [10], in [4], in assay [12] and in [5] was “inactive” in each case. In addition, the Potency result in assay [16], in assay [17], in assay [20] and in [6] was “inactive” each time.

As to `Nc1ccc(S(=O)(=O)Nc2nccs2)cc1`, the molecule was called inactive in assay [7], in assay [1], in assay [2], in [9], in assay [13] and in assay [14]. Further, the molecule was classed as inactive in [15] and in [18]. Also, the Potency entry in [8], in assay [3], in assay [10], in assay [4], in [12] and in assay [5] was “inactive” in each case. The Potency entry in assay [16], in assay [17] and in assay [20] was “inactive” throughout.

For the molecule `COC(=O)C1=C(C)NC(C)=C(C(=O)OC)C1c1ccccc1[N+](=O)[O-]`, in assay [13], the result was inactive.

Consider `Cc1cc2nc3c(=O)[nH]c(=O)nc-3n(C[C@H](O)[C@H](O)[C@H](O)CO)c2cc1C`, for which the molecule was classed as inactive in assay [7], in assay [1], in [2], in [9], in assay [11] and in assay [13]. The result in [14], in [15], in [18] and in assay [19] was inactive. Further, the Potency result in [8], in assay [3], in assay [10], in assay [4], in assay [12] and in [5] was “inactive” each time. Further, the Potency entry in [16], in assay [17], in assay [20] and in assay [6] was “inactive” each time.
